An excerpt weighted towards active compounds, which were near 9.4% of everything screened.
ELG1 genotoxic: induces genotoxicity in HEK293T cells with luciferase-tagged ELG1; HEK293T ELG1-luciferase reporter, luminescence, 16 h; Potency, µM (titrated, usually from 46 µM), without a hit: at the highest dose activity change, positive = activation, most hits filed as activators; hit rate 1.3% among 330,000; note: % of control where 0% means no effect; nearly all actives have a fitted effect of over 60% in size
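After overnight (16 hr) compound treatment at 37 °C, ELG1-luciferase HEK293T cells were lysed with ONE-Glo; luminescence quantified 30 min later at room temperature.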
Rab9 prom act: activators of Rab9 promoter. Huh7 Rab9 promoter-luciferase reporter, luminescence, 24 h. Potency, µM (series often up to 9.22 µM), for inactives: top-dose activation, negative = inhibition, usual class: activators. hit rate 2.8% among 320,000. AID 485297; note: % of control where 0% means no effect; nearly all actives have a fitted effect of over 60% in size
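Stable Rab9-luc Huh7, 1500 cells/well, 2 h settle; cmpd in DMSO, 24 h, 37 °C/5% CO2; luciferase reagent 10 min RT; luminescence.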
SMN2 splice up: increases expression of the SMN2 splice variant. HEK293 SMN2-luciferase splicing reporter, luminescence, 30-36 h. Potency, µM (doses to about 46.1 µM), for inactives: at the top dose activity change, positive = activation, actives largely listed as activators. hit rate 2.8% among 210,000. AID 1458; note: % of control where 0% means no effect; nearly all actives have a fitted effect of over 55% in size
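qHTS luciferase splicing reporter: luminescence rises when SMN2 exon 7 is included in transfected HEK293 cells. Compound exposure lasted 30-36 h at 37C, with 4.5 mM final sodium butyrate as control, followed by a ONE-Glo read.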
ELG1 DNA repair: blocks ELG1-dependent DNA repair in HEK293T cells | HEK293T ELG1-luciferase reporter, luminescence, 16 h; DNA damage induced by 5-fluorouridine | Potency, µM (top dose mostly 46.1 µM), for inactives: at the top dose activity change, negative = inhibition, actives largely listed as inhibitors | hit rate 2.3% among 330,000; note: % is set by controls: 0 for no effect and ±100 for the full control effect; nearly all actives have a fitted effect of over 55% in size
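Reporter activity after DNA damage by 5-fluorouridine is monitored. Compound-treated cells incubate 16 hr at 37 °C, then ONE-Glo is added for 30 min before luminescence reading.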
FLuc counter: counter-screen for miR-21 project: firefly luciferase inhibitors or activators; P08659; purified FLuc, Km substrates, luminescence inhibition; Potency, µM (doses to about 57.5 µM), for inactives: at the top dose activity change, negative = inhibition, actives largely listed as inhibitors; hit rate 6.9% among 360,000; AID 588342;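 note: plate controls were vehicle for no effect and reference inhibitor for full effect; nearly all actives have a fitted effect of over 55% in size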
Target sequence (P08659 whole entry, looked up): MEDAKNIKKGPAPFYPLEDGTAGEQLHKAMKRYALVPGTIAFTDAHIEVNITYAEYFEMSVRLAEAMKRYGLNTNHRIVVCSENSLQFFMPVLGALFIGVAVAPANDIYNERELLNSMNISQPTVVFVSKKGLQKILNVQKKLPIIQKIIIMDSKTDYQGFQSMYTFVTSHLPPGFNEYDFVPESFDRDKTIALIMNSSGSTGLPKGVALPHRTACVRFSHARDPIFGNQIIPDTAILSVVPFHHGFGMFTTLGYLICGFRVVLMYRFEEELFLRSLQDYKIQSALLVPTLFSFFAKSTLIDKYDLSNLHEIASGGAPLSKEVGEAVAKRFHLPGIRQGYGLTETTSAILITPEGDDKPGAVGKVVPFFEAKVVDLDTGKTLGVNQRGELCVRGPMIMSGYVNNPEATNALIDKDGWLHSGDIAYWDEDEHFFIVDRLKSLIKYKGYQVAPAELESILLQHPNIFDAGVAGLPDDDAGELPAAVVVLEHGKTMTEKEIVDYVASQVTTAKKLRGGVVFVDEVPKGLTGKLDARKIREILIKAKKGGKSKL
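Biochemical qHTS of compounds, final roughly 60 µM downward over six points, against 10 nM purified firefly luciferase using Km concentrations of substrates (10 uM D-luciferin, 10 uM ATP) in Tris acetate pH 7.5 buffer; luminescence output.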
NPC1 promoter act: activates the NPC1 promoter; AID 485313; hit rate 2.4% among 320,000; Potency, µM (highest dose often 9.22 µM), for inactives: at the top dose activation, actives largely listed as activators; Huh7 NPC1 promoter luciferase reporter, 24 h; note: % of control where 0% means no effect; nearly all actives have a fitted effect of over 60% in size
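Luciferase expression driven by the NPC1 promoter was measured in stably transfected Huh7 cells after a 24 h compound incubation, using a luciferase reagent and a luminescence read.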
* = called active by the depositor; ? = inconclusive; / = no result shown. Calls come from the whole dose curve; as a rule, active = well fitted curve in the direction sought with a large enough effect; inconclusive = small, poorly fitted or top-dose-only effect, or another doubt; inactive = no such curve, though single readings can be large; an effect the other way counts as inactive or inconclusive. Potency is the fitted concentration of half-maximal effect.

SMILES | ELG1 genotoxic | Rab9 prom act | SMN2 splice up | ELG1 DNA repair | FLuc counter | NPC1 promoter act
O=C(c1cc2ccccc2c(=O)o1)N1CCCCCC1 | 15% | 13% | 2% | ? | 24µM* | 1%
COc1ccc(CN(C(=O)/C=C/C(=O)c2ccc(OC)cc2O)C(C(=O)NC2CCCCC2)c2ccncc2)cc1 (centres undefined) | -11% | -9% | -11% | 16µM* | 4% | -2%
N/C(=N\OC(=O)c1ccc(Cl)cc1Cl)c1ccccc1 | ? | 0.5µM* | ? | ? | 0.17µM* | 4.5µM*
CC(C)c1ccc(S(=O)(=O)NCc2nc3cccnc3n2Cc2ccc(F)cc2)cc1 | / | / | / | / | 0% | /
CCCC[n+]1ccn(C2=C([O-])c3ccccc3C(=O)/C2=N\S(=O)(=O)c2ccccc2)c1 | -1% | 16% | -51% | ? | -3% | 1%
Cc1cccc(C(=O)Nc2sc3c(c2C#N)CCCCC3)c1 | ? | 1.3µM* | 2µM* | ? | 0.95µM* | 0.5µM*
O=C(CN1C(=O)CCC1=O)Nc1nc(-c2ccccn2)cs1 | -2% | -6% | -23% | -16% | -10% | 0%
CC(CC(=O)Nc1ccc2c(c1)OCCO2)c1ccccc1 (centres undefined) | ? | ? | 11µM* | ? | ? | ?
O=C(c1ccc(S(=O)(=O)N2CCCCCC2)cc1)N1CCN(Cc2ccccc2)CC1 | -4% | 4% | / | ? | / | -1%
NC(=O)[C@@H]1CC2(CC(c3cccc(NC(=O)CC(c4ccccc4)c4ccccc4)c3)=NO2)CN1C(=O)COc1ccc(Cl)cc1 (some centres undefined) | -8% | -11% | / | 13µM* | -2% | -15%
O=C(CCCn1c(=O)c2cccn2c2cccnc21)Nc1ccccc1C(F)(F)F | / | / | / | / | -2% | /
O=C(NN/C(=N/S(=O)(=O)c1ccc(Cl)cc1)c1ccccc1)c1ccc(O)cc1 | ? | 0% | 22% | ? | 15µM* | 6%
Cc1nn(-c2cccc(Cl)c2)nc1C(=O)O | 0% | -1% | -5% | 1% | ? | 1%
C1CCCC1 | / | / | -2% | / | / | /
COC(=O)c1c(NC(=O)CCCC(=O)O)sc(C)c1C | 1% | -1% | -12% | 1% | 8% | -3%
COc1ccc(CN2CCN(C(=O)c3cccs3)CC2)cc1Br | -2% | 5% | -9% | ? | -2% | -2%
CCc1cccc(-n2c(=O)c3cccnc3n2CC(=O)Nc2ccc(F)c(C)c2)c1 | / | / | / | / | -3% | /
Cc1nc(-c2ccccc2)sc1-c1ccn[nH]1 | 2.6µM* | 2.8µM* | 7.9µM* | ? | 1.5µM* | 1.4µM*
N/C(=N\OC(=O)c1ccccc1Cl)c1ccccc1 | ? | 3.2µM* | 11µM* | ? | 0.38µM* | 3.2µM*
CC(C)(C)c1ccc(-c2noc(CCC(=O)NCc3ccco3)n2)cc1 | -8% | -15% | -49% | 1% | 2.7µM* | -20%
CC(C)(C)NC(=O)NC(=O)CSc1nnc(COc2ccccc2Cl)o1 | -3% | -7% | 13% | 0% | 17µM* | -2%
COc1ccc2c(c1)[nH]c1c(N3CCSCC3)ncnc12 | -10% | -19% | / | 9.2µM* | ? | -1%
CCCCNC(=S)NNC(=O)c1cc(C2CC2)nc2ccccc12 | 1% | 1% | / | 0% | 24µM* | -6%
CCN(C(=O)COc1ncnc2scc(-c3ccc(F)cc3)c12)C1CCS(=O)(=O)C1 (centres undefined) | 18µM* | 13% | 7% | 0% | 4% | 0%
O=C(Nc1ccc(N2CCCCC2)cc1)c1cccnc1 | 9.2µM* | ? | 22µM* | ? | 21µM* | ?
SMILES | ELG1 genotoxic | Rab9 prom act | SMN2 splice up | ELG1 DNA repair | FLuc counter | NPC1 promoter act
O=C(Nc1ccc(C(=O)N2CCN(c3cccc(Cl)c3)CC2)cc1)c1nsc2ccccc12 | / | / | / | / | 4.3µM* | /
Cc1[nH]c2ccccc2c1/C=N/Nc1nc(Nc2ccc(F)cc2)nc(N2CCOCC2)n1 | -10% | -1% | -13% | 21µM* | 17µM* | 1%
CN(C)c1ccc(NC(=O)Cn2cc3c(n2)CCCC3)cc1 | ? | 0% | -4% | ? | 19µM* | 9%
COc1cc(OC)c(NC(=O)CSc2nc3ccncc3[nH]2)cc1Cl | / | -4% | -40% | / | -16% | -3%
Cc1ccc2cc(CCNC(=O)c3ccco3)c(=O)[nH]c2c1 | 18% | 2.5µM* | 10µM* | ? | 19µM* | ?
Cc1cc(NC(=O)NC(=O)c2ccccc2)no1 | 15µM* | 2.5µM* | / | ? | ? | 4µM*
O=C(Cn1nnc2ccccc21)Nc1ccc([N+](=O)[O-])cc1 | 2% | -1% | / | 8% | 1% | -2%
COc1ccc(Cl)cc1NC(=O)c1noc2c1CCc1ccccc1-2 | / | / | 0% | / | -3% | /
CC1CCCC(C)N1C(=O)CSc1ccc(-c2ccc3c(c2)OCCO3)nn1 (centres undefined) | -10% | 13% | / | -4% | 13µM* | -4%
O=C(CCc1nnc(CCc2c[nH]c3ccccc23)o1)NC1CCC1 | ? | 3.5µM* | / | ? | 21µM* | ?
O=C(O)CCc1ccc(-c2ccccc2)n1-c1cccc(Br)c1 | / | / | 0% | / | ? | /
Cc1cc(C(=O)COC(=O)c2ccc[nH]c2=O)c(C)n1-c1ccc(Br)cc1 | 11% | ? | ? | ? | ? | 22%
N#CC1(O)CCCCC1 | / | / | 5% | / | / | /
CC1CCCCN1c1cc2c(cc1F)c(=O)c(S(=O)(=O)c1ccccc1)cn2Cc1ccccc1 (centres undefined) | / | / | / | / | -4% | /
Fc1ccccc1COc1ccc(/C=N/NC(=S)NCc2ccccc2)cc1 | 9% | 3% | -6% | ? | 0% | -2%
COc1ccc(CC(=O)Nc2cc(-c3nc4cccnc4s3)ccc2C)cc1 | / | / | / | / | 0.67µM* | /
Cc1nc2sc(C(=O)N(C)c3ccccc3)c(NC(=O)c3ccccc3Cl)c2c(C)c1C | / | / | -15% | / | 2% | /
C=CCn1c(=O)c(C(=O)Nc2ccccc2C)c(O)c2ccccc21 | ? | 4µM* | / | ? | ? | 4µM*
COc1ccc(OC)c(NC(=O)Cn2c(=O)cc(C)c3c(C)nn(-c4cccc(Cl)c4C)c32)c1 | / | / | / | / | -5% | /
Cc1nn(C)c(C)c1/C=N/NC(=O)c1csc2ccccc12 | 15% | 26% | -3% | ? | 17µM* | -2%
Cc1cc(Nc2ccccc2C)n2nc(Cc3ccc(Cl)cc3)nc2n1 | / | / | 11% | / | 6% | /
CCCCCCCCCCCCC/C=C/[C@@H](O)[C@@H](N)COP(=O)(O)O | / | / | -2% | / | / | /
NC(=O)c1c(NC(=O)c2cccc(N3C(=O)CCC3=O)c2)sc2c1CCCCC2 | 15% | ? | / | ? | 0.95µM* | 30%

From PubChem
